High-throughput results as filed in PubChem BioAssay.
LDHA block: blocks human lactate dehydrogenase A. P00338. purified LDHA, NADH/diaphorase-resazurin fluorescence; hits give low values. activity change, % (values are at about 110 or 230 µM). 0.15% of 480,000 active; in the data active = activity change below about -30%; inconclusive = mostly about -25% to -30%;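 note: plate controls were DMSO wells for no effect and wells without enzyme for full effect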
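Human LDH5 at 2 nM final in Tris HCl pH 7.4 with 0.06 mM NADH and 0.2 mM pyruvate, reacted 5 minutes at room temperature. Remaining NADH coupled via diaphorase/resazurin; resorufin fluorescence read at 0 and 20 minutes, normalized to enzyme-free and DMSO wells.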
VP16 counter: counter-screen for ROR gamma inhibitors: Gal4-VP16 reporter; Potency, µM (doses to about 53.6 µM), for inactives: top-dose activity, negative = inhibition, usual class: inhibitors; Drosophila S2 Gal4-VP16 UAS-luciferase, luminescence, 20 h; 3.5% of 310,000 active;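 note: Gal4-VP16 expression switched on by copper sulfate through the metallothionein promoter; potency is the fitted concentration of half-maximal effect; nearly all actives have a fitted effect of over 50% in size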
IL1B secr inh: inhibitors of inflammasome signaling (IL-1 beta secretion) | 4.7% of 360,000 active | activity change, % at 57.5 µM | AID 743279 | THP-1 LPS/ATP IL-1B secretion, AlphaLISA, 16 h; hits give low values; in the data active = activity change below about -50%; inconclusive = mostly about -30% to -49%
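Secreted IL-1B measured by AlphaLISA bead assay after 16 h compound exposure of THP-1 cells; compounds (final up to 57.5 uM) added 1 h before LPS (250 ng/mL) and ATP (1.25 mM) stimulation; lower signal means less secretion.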
DT40 TDP1 CPT: growth inhibition of DT40 Tdp1-/-;hTDP1 cells with camptothecin (screen for TDP1 inhibitors). chicken DT40 Tdp1-/-;hTDP1 cells + 20 nM CPT, ATP luminescence, 48 h. AID 686979. Potency, µM (doses to about 46.2 µM), for the others: at the top dose activity change, negative = growth inhibition, hits mostly inhibitors. 12% of 420,000 active; note: potency is the fitted concentration of half-maximal effect; nearly all actives have a fitted effect of over 55% in size
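Cell growth measured by CellTiter-Glo luminescence after a minimum 48 h, 37 C compound exposure with 20 nM CPT in Tdp1-knockout DT40 cells stably expressing hTDP1, seeded 400/well; qHTS titration format.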
RORgamma inh: inhibitors of mouse ROR gamma transcriptional activity | P51450 | Drosophila S2 Gal4-RORgamma UAS-luciferase reporter, 20 h | Potency, µM (top dose mostly 53.6 µM), for the others: at the top dose activity change, negative = inhibition, most hits filed as inhibitors | AID 2551 | 5.4% of 310,000 active; note: potency is the fitted concentration of half-maximal effect; nearly all actives have a fitted effect of over 60% in size
Target sequence (P51450 whole entry, looked up, the tested form may be a part): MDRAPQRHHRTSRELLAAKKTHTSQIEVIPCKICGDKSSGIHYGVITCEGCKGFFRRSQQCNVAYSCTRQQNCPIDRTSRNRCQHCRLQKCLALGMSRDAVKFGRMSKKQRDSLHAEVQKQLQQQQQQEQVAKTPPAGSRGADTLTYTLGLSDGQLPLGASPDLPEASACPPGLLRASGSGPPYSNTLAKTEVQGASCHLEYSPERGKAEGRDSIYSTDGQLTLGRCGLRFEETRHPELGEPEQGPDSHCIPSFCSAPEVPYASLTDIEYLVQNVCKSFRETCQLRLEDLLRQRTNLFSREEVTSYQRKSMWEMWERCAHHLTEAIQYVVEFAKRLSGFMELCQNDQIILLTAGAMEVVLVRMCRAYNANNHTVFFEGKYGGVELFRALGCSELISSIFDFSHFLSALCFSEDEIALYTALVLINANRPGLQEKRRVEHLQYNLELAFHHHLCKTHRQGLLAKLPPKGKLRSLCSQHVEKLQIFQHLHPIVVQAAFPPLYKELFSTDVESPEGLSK
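Read-out: Photinus luciferase luminescence; inhibitors lower reporter signal. Insect Schneider cells with Gal4-ROR gamma fusion under metallothionein promoter, UAS reporter; 700 uM final copper sulfate induction, 20 hr, ambient temperature.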
DT40 TDP1 no CPT: qHTS for Inhibitors of human tyrosyl-DNA phosphodiesterase 1 (TDP1): qHTS in cells in absence of CPT | DT40 Tdp1-/- hTDP1 cells, no CPT, ATP luminescence, 48 h | Potency, µM (titrated, usually from 46.2 µM), for inactives: at the top dose activity change, negative = growth inhibition, usual class: inhibitors | 15% of 420,000 active | AID 686978, 2013; note: potency is the fitted concentration of half-maximal effect; nearly all actives have a fitted effect of over 55% in size
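A cellular qHTS used chicken DT40 cells lacking endogenous Tdp1 but carrying stably transfected human TDP1. Compounds were applied without camptothecin, and cell growth kinetics were judged by ATP-dependent luminescence after ≥48 hr.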
Active calls of the source: *; ? = inconclusive; . = no result given; [ ] = remark or other dose. Compounds with a hit are over-represented: about 18% of the library has one in this group of screens. Unless noted, calls come from the whole dose curve; as a rule, active = well fitted curve in the direction sought with a large enough effect; inconclusive = small, poorly fitted or top-dose-only effect, or another doubt; inactive = no such curve, though single readings can be large; an effect the other way counts as inactive or inconclusive. Unless noted, % is set by controls: 0 for no effect and ±100 for the full control effect.

SMILES	LDHA block	VP16 counter	IL1B secr inh	DT40 TDP1 CPT	RORgamma inh	DT40 TDP1 no CPT
N#CCCn1c(=O)c(-c2cccs2)nc2cnc(N3CCNCC3)nc21	.	?	.	?	?	3.7µM*
CCCCSc1nc2c([nH]1)c(=S)n(C)c(=O)n2C	-2	.	13	1.3µM*	.	1.2µM*
Cc1ccc(S(=O)(=O)c2c(C)nn(C(C)(C)C)c2OC(=O)c2ccc(Br)o2)cc1	-1	?	-72*	?	?	?
COc1cccc(NC(=O)CSc2nnc(-c3ccco3)c(-c3ccco3)n2)c1	22	4%	-6	?	-18%	-30%
O=C(CN1C(=O)S/C(=C\c2ccccc2)C1=O)NC1CCS(=O)(=O)C1 (stereo unspecified)	-1	-13%	-15	-2%	-12%	-11%
CCCNC(=O)c1ccc(N2CCC3(CC2)CC(c2cccc(Br)c2)=NO3)c(NC(=O)c2ccc(Br)cc2)c1	-9	.	-24	-15%	.	-16%
COc1ccc(CNC(=O)C2CCCN(S(=O)(=O)c3ccc4c(c3)CCCN4C(C)=O)C2)cc1 (stereo unspecified)	2	-8%	4	15µM*	3%	10µM*
COCCCNC(=S)NC(=O)c1ccc(C)cc1	-1	?	0	0%	13µM*	18µM*
CCN(CC1CCOC1)C(=O)C=C(C)C (stereo unspecified)	3	.	.	.	.	.
Cc1ccc(N2C(=O)c3[nH]nc(-c4ccc(Cl)cc4)c3C2c2ccc(F)cc2)cc1 (stereo unspecified)	1	.	.	15µM*	.	21µM*
CN1CCN(c2ccc(NC(=O)c3ccc(-c4cccc([N+](=O)[O-])c4)o3)cc2)CC1	2	5%	-55*	1%	-16%	?
COc1ccccc1NC(=O)COC(=O)c1c(NC(C)=O)sc(C)c1C	-7	.	1	?	.	16µM*
COc1ccc(Nc2c3c(c(C#N)c4nc5ccccc5n24)CCC3)cc1	0	-9%	26	-13%	?	-12%
CCOC(=O)c1c(NC(=O)CNCCOC)sc2c1CCCC2	-2	1.6µM*	-1	?	1.3µM*	12µM*
CCOC(=O)C(C)N1C(=O)S/C(=C/c2cc(C)n(-c3ccccn3)c2C)C1=O (stereo unspecified)	-1	?	-28	?	?	16µM*
CC(CC(=O)O)NC(=O)OCc1ccccc1 (stereo unspecified)	1	.	.	.	.	.
CCOc1ccccc1Oc1coc2cc(OCc3ccccc3)ccc2c1=O	9	.	.	.	.	.
CC(=O)c1c(C)[nH]c(-c2csc(CC(=O)Nc3ccccc3C)n2)c1C	-4	.	.	.	.	.
CCCCc1c(C)c(C#N)c2nc3ccccc3n2c1Nc1c(C)n(C)n(-c2ccccc2)c1=O	1	0%	-13	23µM*	43%	16µM*
CC(C)C(=O)NC(=S)Nc1ccc(Cl)cc1	-3	.	.	.	.	.
Cc1ccc(C(=O)/C=C/c2ccc(C(C)C)cc2)cc1[N+](=O)[O-]	-24	.	.	.	.	.
COc1ccccc1CNC(=O)CCCn1c(=O)c2ccccc2n(Cc2ccccc2C#N)c1=O	5	.	.	26µM*	.	4.6µM*
COc1ccc(-c2cn(-c3ccc(OC)cc3)c3[n+]2-c2ccccc2CC3)cc1	-10	4.5µM*	-59*	0.26µM*	?	0.21µM*
O=C(CN1CCN(C(=O)CCC(=O)N2CCC(c3ccccc3)=N2)CC1)Nc1ccc(F)cc1	-6	.	-9	?	.	23µM*
O=C(Nc1ccc(Cl)cn1)C1CCCN(c2ncnc3c2nc2n3CCCCC2)C1 (stereo unspecified)	0	2%	-10	21µM*	12%	21µM*
SMILES	LDHA block	VP16 counter	IL1B secr inh	DT40 TDP1 CPT	RORgamma inh	DT40 TDP1 no CPT
O=C(COc1coc(CN2CCN(c3ccccc3)CC2)cc1=O)Nc1cccc(F)c1	0	.	14	-23%	.	-21%
CCN1CCN(c2nc(N)c([N+](=O)[O-])c(Nc3cccc(C)c3)n2)CC1	-4	-8%	.	?	-17%	?
COc1cc2c(=O)c(S(=O)(=O)c3ccc(F)cc3)cn(Cc3ccccc3C)c2cc1OC	-1	.	.	16µM*	.	18µM*
COc1ccc(CCn2c(=O)[nH]c3cc(C(=O)NCCN4CCOCC4)ccc3c2=O)cc1OC	2	-10%	8	-18%	8%	-28%
CC(Sc1ccccc1C(=O)NCC(=O)C(C)(C)C)C(=O)Nc1ccccc1 (stereo unspecified)	-8	.	.	.	.	.
COc1cccc(-c2cc(=O)c3cc(NC(=O)c4ccc(N(C)C)cc4)ccc3[nH]2)c1	-4	?	144	0.92µM*	-14%	1µM*
CCOC(=O)c1sc2nc(-c3ccccc3)ccc2c1N	0	?	-3	-7%	2.5µM*	1%
COc1cc(/C=C2\SC(=O)N(Cc3ccc(F)cc3)C2=O)cc([N+](=O)[O-])c1O	3	-6%	44	?	14%	?
CCCCCOc1ccc(C(=O)C2CC2)cc1	8	.	.	.	.	.
CCc1cc(=O)n(CC(=O)Nc2ccccc2C)c(-n2nc(C)cc2C)n1	6	.	.	.	.	.
COc1ccc(S(=O)(=O)Nc2ccc(NC(C)=O)cc2)cc1NC(C)=O	1	.	.	.	.	.
